Measurements taken from the supplement of paper PMC7366291.
Counter-ions that a name gives are not always drawn. ± gives the standard deviation or the standard deviation of the averaged measurements.

Columns and labels:
Settings in all cases: 25 µM; exposure: 24-48 hpf
[1] = system: Danio rerio Tg(wt1b:EGFP) embryo, pronephros; experiment: glomerular separation, fold change vs DMSO control; higher = glomeruli further apart (abnormal)
In short: (§1)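 Features are reported as fold changes against the mean of same-day DMSO-treated embryos. Before that, values more than 2 SD away from the feature mean were excluded. The embryos, dechorionated Tg(wt1b:EGFP) zebrafish, had been exposed from 24 to 48 hpf at 28.5°C to 25 μM compound in 0.5% DMSO in HEPES-buffered E3 with 0.003% PTU, and distances and angles came from 16 manually set points on maximum projections of dorsal pronephros images in Fiji.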

[2] = system: Danio rerio Tg(wt1b:EGFP) embryo, pronephros; experiment: glomerular width (mean of left and right), fold change vs DMSO control; higher = wider glomerulus
In short: as §1

[3] = system: Danio rerio Tg(wt1b:EGFP) embryo, pronephros; experiment: fraction of imaged embryos annotated as normal kidney; higher = less nephrotoxic; extreme values may be limits of the assay
In short: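 Embryos of the Tg(wt1b:EGFP) zebrafish line were dechorionated and held in 12-well plates with 25 μM compound in 0.5% DMSO and 5 mM HEPES-buffered E3 containing 0.003% PTU, from 24 to 48 hpf at 28.5°C. Larvae were then anaesthetised with tricaine, set dorsal side up in agarose-filled 96-well plates, and their pronephroi imaged by widefield fluorescence at 470 nm over 10 z-slices. Each value is the fraction of embryos per treatment placed in the normal-kidney category after manual annotation of maximum projections.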

[4] = system: Danio rerio Tg(wt1b:EGFP) embryo, pronephros; experiment: pronephric angle neck segment to proximal convoluted tubule (mean of left and right), fold change vs DMSO control; higher = larger pronephric angle
In short: as §1

SMILES | glomerular separation [1] | glomerular width [2] | fraction of imaged embryos annotated as normal kidney [3] | pronephric angle neck segment [4]
CCOC(=O)[C@H](CCc1ccccc1)N[C@H]1CCc2ccccc2N(CC(=O)O)C1=O [Benazepril hydrochloride] | 0.73 ± 0.18 | 1.05 ± 0.023 | 0.75 | 0.964 ± 0.087
CC(C)COCC(CN(Cc1ccccc1)c1ccccc1)N1CCCC1 (configuration not stated) [Bepridil hydrochloride] | 0.94 ± 0.41 | 1.03 ± 0.03 | 0.818 | 0.993 ± 0.033
O=C(Oc1cccc2cccnc12)c1ccccc1 [Benzoxiquine] | 3.04 ± 1.1 | 0.56 ± 0.11 | 0.0833 | 1.1 ± 0.022
Cc1c(Cl)cccc1Nc1ncccc1C(=O)O [Clonixin Lysinate] | 4.04 ± 1.5 | 0.545 ± 0.048 | 0 | 1.81 ± 0.068
CC(=O)OCC(=O)[C@@]12N=C(C)O[C@@H]1C[C@H]1[C@@H]3CCC4=CC(=O)C=C[C@]4(C)[C@H]3[C@@H](O)C[C@@]12C [Deflazacort] | 1.15 ± 0.41 | 1.06 ± 0.014 | 0.25 | 0.944 ± 0.058
CN[C@@H]1[C@@H](O)[C@@H](O[C@@H]2[C@@H](O)[C@H](O[C@H]3OC(CN)=CC[C@H]3N)[C@@H](N)C[C@H]2N)OC[C@]1(C)O [Sisomicin sulfate] | 1.23 ± 0.84 | 1.02 ± 0.043 | 0.833 | 1.11 ± 0.029
C=C1/C(=C\C=C2/CCC[C@]3(C)[C@@H]([C@H](C)/C=C/[C@@H](O)C4CC4)CC[C@@H]23)C[C@@H](O)C[C@@H]1O [Calcipotriene] | 1.01 ± 0.34 | 1.06 ± 0.012 | 0.75 | 0.89787 ± 0.00058
COCCCOc1ccnc(C[S+]([O-])c2nc3ccccc3[nH]2)c1C (configuration not stated) [Rabeprazole Sodium salt] | 0.694 ± 0.27 | 1.01 ± 0.019 | 0.75 | 1.11 ± 0.019
CCN1CCC[C@H]1CNC(=O)c1c(O)c(Cl)cc(Cl)c1OC [Raclopride] | 1.26 ± 0.47 | 0.903 ± 0.033 | 0.917 | 1.02 ± 0.12
NS(=O)(=O)c1cc(C(=O)O)cc(N2CCCC2)c1Oc1ccccc1 [Piretanide] | 1.08 ± 0.68 | 1.02 ± 0.048 | 0.917 | 1.03 ± 0.038
CCCOc1ccccc1-c1nc2[nH]nnc2c(=O)[nH]1 [Zaprinast] | 1.56 ± 0.95 | 0.99 ± 0.074 | 0.727 | 1.08 ± 0.12
Fc1ccc([C@@H]2CCNC[C@H]2COc2ccc3c(c2)OCO3)cc1 [Paroxetine Hydrochloride] | 0.594 ± 0.17 | 1.03 ± 0.042 | 1 | 0.9885 ± 0.0011
OCCN1CCN(CCCN2c3ccccc3Sc3ccc(Cl)cc32)CC1 [Perphenazine] | 0.838 ± 0.23 | 1.07 ± 0.063 | 0.917 | 1.03 ± 0.012
C#C[C@]1(OC(C)=O)CC[C@H]2[C@@H]3CCC4=CC(=NO)CC[C@@H]4[C@H]3CC[C@@]21CC (mixture of isomers) [Norgestimate] | 2.81 ± 1.2 | 0.858 ± 0.059 | 0.0833 | 1.37 ± 0.015
Cn1nnc2c(C(N)=O)ncn2c1=O [Temozolomide] | 0.665 ± 0.25 | 1 ± 0.046 | 0.917 | 0.9479 ± 0.0066
CNc1ncnc2c1ncn2[C@@H]1O[C@H](CO)[C@@H](O)[C@H]1O [N6-methyladenosine] | 0.849 ± 0.21 | 1.05 ± 0.029 | 1 | 1.01 ± 0.065
CCc1cccc2c3c([nH]c12)C(CC)(CC(=O)O)OCC3 (configuration not stated) [Etodolac] | 1.66 ± 0.82 | 0.954 ± 0.025 | 0.636 | 1.13 ± 0.055
NS(=O)(=O)c1cc(Cl)c(Cl)c(S(N)(=O)=O)c1 [Dichlorphenamide] | 0.91 ± 0.4 | 1.15 ± 0.06 | 0.727 | 0.941 ± 0.041
O=C(O)c1cn(-c2ccc(F)cc2)c2cc(N3CCNCC3)c(F)cc2c1=O [Sarafloxacin] | 1.17 ± 0.4 | 1.08 ± 0.039 | 0.455 | 1.02 ± 0.013
Nc1ncnc2c1ncn2[C@@H]1O[C@H](CO)[C@@H](O)[C@@H]1O [Vidarabine] | 1.29 ± 0.56 | 1.06 ± 0.023 | 0.583 | 1.03 ± 0.074
N#Cc1cc(NC(=O)C(=O)O)c(Cl)c(NC(=O)C(=O)O)c1 [Lodoxamide] | 1.24 ± 0.55 | 0.9808 ± 0.0037 | 0.917 | 1.05 ± 0.059
CC[C@H]1OC(=O)[C@H](C)[C@@H](O[C@H]2C[C@@](C)(OC)[C@@H](O)[C@H](C)O2)[C@H](C)[C@@H](O[C@@H]2O[C@H](C)C[C@H](N(C)C)[C@H]2O)[C@](C)(O)C[C@@H](C)[C@@H]2N[C@@H](COCCOC)O[C@H]([C@H]2C)[C@]1(C)O [Dirithromycin] | 1 ± 0.51 | 0.964 ± 0.041 | 1 | 0.981 ± 0.065
COC(=O)[C@H]1[C@H]2C[C@@H]3c4[nH]c5cc(OC)ccc5c4CCN3C[C@H]2C[C@@H](OC(=O)c2cc(OC)c(OC)c(OC)c2)[C@@H]1OC [Reserpine] | 0.705 ± 0.29 | 0.995 ± 0.061 | 0.917 | 1.0157 ± 3.5e-05
CC(C)Nc1cccnc1N1CCN(C(=O)c2cc3cc(NS(C)(=O)=O)ccc3[nH]2)CC1 [Delavirdine] | 0.975 ± 0.41 | 1.16 ± 0.017 | 0.667 | 0.921 ± 0.045
CC(C)OC(=O)C(C)(C)Oc1ccc(C(=O)c2ccc(Cl)cc2)cc1 [Fenofibrate] | 6.84 ± 3.3 | 0.648 ± 0.076 | 0 | 1.801 ± 0.0082
COC(=O)CCc1ccc(OCC(O)CNC(C)C)cc1 (configuration not stated) [Esmolol hydrochloride] | 0.66 ± 0.2 | 1.15 ± 0.035 | 0.75 | 0.986 ± 0.013
CCOc1nc2cccc(C(=O)O)c2n1Cc1ccc(-c2ccccc2-c2nnn[nH]2)cc1 [Candesartan] | 0.996 ± 0.37 | 1.03 ± 0.023 | 0.917 | 1.01 ± 0.019

SMILES | glomerular separation [1] | glomerular width [2] | fraction of imaged embryos annotated as normal kidney [3] | pronephric angle neck segment [4]
OC(CCN1CCCCC1)(c1ccccc1)C1CCCCC1 (configuration not stated) [Trihexyphenidyl-D,L Hydrochloride] | 0.867 ± 0.41 | 0.97 ± 0.04 | 0.833 | 0.985 ± 0.056
Cc1c(-c2ccccc2)oc2c(C(=O)OCCN3CCCCC3)cccc2c1=O [Flavoxate hydrochloride] | 1.17 ± 0.37 | 1.08 ± 0.037 | 0.75 | 1.06 ± 0.02
COc1cccc2c1C(=O)c1c(O)c3c(c(O)c1C2=O)C[C@@](O)(C(=O)CO)C[C@@H]3O[C@H]1C[C@H](N)[C@H](O)[C@H](C)O1 [Doxorubicin hydrochloride] | 1.19 ± 0.75 | 0.959 ± 0.11 | 0.75 | 0.9779 ± 0.0016
CN1CCCC(CC2c3ccccc3Sc3ccccc32)C1 (configuration not stated) [Metixene hydrochloride] | 0.961 ± 0.25 | 1 ± 0.021 | 1 | 0.953 ± 0.044
CC(=O)/N=c1/sc(S(N)(=O)=O)nn1C [Methazolamide] | 0.898 ± 0.5 | 1.14 ± 0.06 | 0.636 | 1.02 ± 0.014
CC[N+](C)(CC)CCOC(=O)C1c2ccccc2Oc2ccccc21 [Methantheline bromide] | 0.979 ± 0.45 | 0.996 ± 0.029 | 0.917 | 1.045 ± 0.0066
OCCN(CCO)c1nc(N2CCCCC2)c2nc(N(CCO)CCO)nc(N3CCCCC3)c2n1 [Dipyridamole] | 0.687 ± 0.13 | 0.982 ± 0.046 | 0.8 | 1.017 ± 0.0071
CNCCCC12CCC(c3ccccc31)c1ccccc12 [Maprotiline hydrochloride] | 1.28 ± 0.49 | 0.992 ± 0.049 | 0.909 | 1.1 ± 0.058
CC(C)NC[C@@H](O)COc1ccc(CC(N)=O)cc1 [(R)-(+)-Atenolol] | 0.655 ± 0.16 | 0.977 ± 0.036 | 0.917 | 0.977 ± 0.029
CCOC(=O)[N-]c1c[n+](N2CCOCC2)no1 [Molsidomine] | 0.9 ± 0.41 | 0.9963 ± 0.0028 | 0.833 | 0.982 ± 0.013
CCN(CC)CCOCCOC(=O)C1(c2ccccc2)CCCC1 [Carbetapentane citrate] | 0.953 ± 0.34 | 0.949 ± 0.062 | 0.75 | 1.06 ± 0.11
COC(=O)Nc1nc2cc(C(=O)c3cccs3)ccc2[nH]1 [Nocodazole] | 1.86 ± 0.67 | 0.523 ± 0.024 | 0 | 1.87 ± 0.13
CC(=O)N(CC(O)CN(C(C)=O)c1c(I)c(C(=O)NCC(O)CO)c(I)c(C(=O)NCC(O)CO)c1I)c1c(I)c(C(=O)NCC(O)CO)c(I)c(C(=O)NCC(O)CO)c1I (configuration not stated) [Iodixanol] | 0.874 ± 0.28 | 1.043 ± 0.0099 | 0.917 | 1 ± 0.048
N=C(N)NC(=O)c1nc(Cl)c(N)nc1N [Amiloride hydrochloride dihydrate] | 0.835 ± 0.27 | 0.978 ± 0.074 | 0.583 | 0.985 ± 0.023
CCCCN1CCCCC1C(=O)Nc1c(C)cccc1C (configuration not stated) [Bupivacaine hydrochloride] | 1.23 ± 0.54 | 0.946 ± 0.021 | 0.667 | 1.01 ± 0.13
C[N+](C)(C)CCCCCC[N+](C)(C)C [Hexamethonium dibromide dihydrate] | 0.932 ± 0.3 | 1.09 ± 0.035 | 0.667 | 0.997 ± 0.041
Nc1ccccc1S(N)(=O)=O [2-Aminobenzenesulfonamide] | 0.99 ± 0.24 | 1.02 ± 0.072 | 0.917 | 1.052 ± 0.00059
CC1(C)O[C@@H]2C[C@H]3[C@@H]4C[C@H](F)C5=CC(=O)C=C[C@]5(C)[C@H]4[C@@H](O)C[C@]3(C)[C@]2(C(=O)CO)O1 [Flunisolide] | 1.26 ± 0.42 | 1.21 ± 0.018 | 0.667 | 0.92856 ± 0.0002
CO[C@H]1/C=C/O[C@@]2(C)Oc3c(C)c(O)c4c(O)c(c(/C=N/N5CCN(C6CCCC6)CC5)c(O)c4c3C2=O)NC(=O)/C(C)=C\C=C\[C@H](C)[C@H](O)[C@@H](C)[C@@H](O)[C@@H](C)[C@H](OC(C)=O)[C@@H]1C [Rifapentine] | 0.895 ± 0.2 | 0.985 ± 0.066 | 0.909 | 1.1 ± 0.094
Cc1cnc(NC(=O)C2=C(O)c3ccccc3S(=O)(=O)N2C)s1 [Meloxicam] | 6.33 ± 2.2 | 0.678 ± 0.021 | 0 | 1.76 ± 0.0091
CCOC(=O)c1ccc(OC(=O)CCCCCNC(=N)N)cc1 [Gabexate mesilate] | 0.986 ± 0.37 | 0.986 ± 0.011 | 0.8 | 0.961 ± 0.013
C[C@H](CCC(=O)O)[C@H]1CC[C@H]2[C@@H]3[C@@H](O)C[C@@H]4C[C@H](O)CC[C@]4(C)[C@H]3CC[C@]12C [Urosiol] | 1.3 ± 0.7 | 0.775 ± 0.074 | 0.583 | 0.965 ± 0.032
COc1ccc2c(c1)C(=O)N(CCc1ccc(S(=O)(=O)NC(=O)NC3CCCCC3)cc1)C(=O)C2(C)C [Gliquidone] | 1.07 ± 0.54 | 0.883 ± 0.011 | 1 | 1.12 ± 0.039
CCOCCn1c(N2CCCN(C)CC2)nc2ccccc21 [Emedastine] | 0.707 ± 0.16 | 0.979 ± 0.051 | 0.917 | 0.9917 ± 0.0031
NC(=O)N1c2ccccc2CC(=O)c2ccccc21 [Oxcarbazepine] | 0.94 ± 0.28 | 1 ± 0.035 | 0.833 | 0.9454 ± 0.0088
CC(C)NNC(=O)c1ccncc1 [Iproniazide phosphate] | 0.735 ± 0.21 | 1.03 ± 0.024 | 1 | 0.9788 ± 0.0054
